Paper PMC7862700, “An all-to-all approach to the identification of sequence-specific readers for epigenetic DNA modifications on cytosine”

Legend:
Assay in all cases: DAPPL (digital affinity profiling via proximity ligation, sequencing); 10 mM Tris-HCl pH 7.5, 50 mM NaCl, 1 mM DTT, 4% glycerol, room temperature, 30 min; GST-TFs on glutathione beads, 16-mer random dsDNA library, 0.1% formaldehyde crosslink after washing; high values mean tight binding
FEV = target: T1, FEV (Homo sapiens, UniProt Q99581 1-238); settings: protein: recombinant; tags: N-terminal GST; dsDNA, one strand shown
T1 sequence: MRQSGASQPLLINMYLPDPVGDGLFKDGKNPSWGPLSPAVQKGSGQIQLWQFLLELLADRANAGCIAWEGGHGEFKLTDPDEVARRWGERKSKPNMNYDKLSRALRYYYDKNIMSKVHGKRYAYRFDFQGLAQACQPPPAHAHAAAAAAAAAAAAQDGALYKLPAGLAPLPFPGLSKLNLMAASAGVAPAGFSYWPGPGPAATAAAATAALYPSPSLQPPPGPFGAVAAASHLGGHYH
Method in brief: (§1)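 Binding signal is each hexamer's read frequency for a factor divided by its frequency in the tag-only sample. The factors were GST-fused human transcription factors from yeast, captured on glutathione beads, DNA-barcoded and pooled with that sample. Pools were incubated with 200 nmole of a random double-stranded 16-mer DNA library in Tris/NaCl/DTT/glycerol buffer at room temperature for 30 min, then washed, crosslinked with 0.1% formaldehyde, proximity-ligated with BsaI/T4 ligase (1 h, 37 °C), PCR-amplified and sequenced on an Illumina NextSeq500.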

ETV5 = ETV5 (Homo sapiens, UniProt P41161 1-510); settings: protein: recombinant; tags: N-terminal GST; dsDNA, one strand shown
Method in brief: as §1

HSF1 = HSF1 (Homo sapiens, UniProt Q00613 1-529); settings: protein: recombinant; tags: N-terminal GST; chain copies: 3; dsDNA, one strand shown
Method in brief: as §1

SPIC = target: T2, SPIC (Homo sapiens, UniProt Q8N5J4 1-248); settings: protein: recombinant; tags: N-terminal GST; dsDNA, one strand shown
T2 sequence: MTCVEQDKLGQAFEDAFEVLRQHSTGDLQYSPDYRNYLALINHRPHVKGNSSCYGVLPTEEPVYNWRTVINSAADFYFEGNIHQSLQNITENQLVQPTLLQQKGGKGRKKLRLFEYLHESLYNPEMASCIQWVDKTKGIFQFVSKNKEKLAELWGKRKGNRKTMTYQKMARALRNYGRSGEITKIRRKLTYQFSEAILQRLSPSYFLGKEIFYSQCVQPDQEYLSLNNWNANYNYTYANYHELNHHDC
Method in brief: as §1

ELF4 = ELF4 (Homo sapiens, UniProt Q99607 1-663); settings: protein: recombinant; tags: N-terminal GST; dsDNA, one strand shown
Method in brief: as §1

ELK4 = target: T3, ELK4 (Homo sapiens, UniProt P28324-2 1-405); settings: protein: recombinant; tags: N-terminal GST; dsDNA, one strand shown
T3 sequence: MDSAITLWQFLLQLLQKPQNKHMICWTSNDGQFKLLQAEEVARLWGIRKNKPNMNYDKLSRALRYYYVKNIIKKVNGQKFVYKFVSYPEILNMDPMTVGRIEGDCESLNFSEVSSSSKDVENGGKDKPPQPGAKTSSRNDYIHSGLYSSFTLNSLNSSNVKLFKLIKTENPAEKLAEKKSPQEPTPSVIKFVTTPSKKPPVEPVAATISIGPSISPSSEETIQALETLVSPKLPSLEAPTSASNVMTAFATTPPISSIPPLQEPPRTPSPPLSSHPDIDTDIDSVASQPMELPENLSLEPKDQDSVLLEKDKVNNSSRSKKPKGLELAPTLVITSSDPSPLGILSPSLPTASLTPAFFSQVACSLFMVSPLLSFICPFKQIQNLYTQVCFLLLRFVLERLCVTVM
Method in brief: as §1

ETV2 = target: T4, ETV2 (Homo sapiens, UniProt O00321 1-342); settings: protein: recombinant; tags: N-terminal GST; dsDNA, one strand shown
T4 sequence: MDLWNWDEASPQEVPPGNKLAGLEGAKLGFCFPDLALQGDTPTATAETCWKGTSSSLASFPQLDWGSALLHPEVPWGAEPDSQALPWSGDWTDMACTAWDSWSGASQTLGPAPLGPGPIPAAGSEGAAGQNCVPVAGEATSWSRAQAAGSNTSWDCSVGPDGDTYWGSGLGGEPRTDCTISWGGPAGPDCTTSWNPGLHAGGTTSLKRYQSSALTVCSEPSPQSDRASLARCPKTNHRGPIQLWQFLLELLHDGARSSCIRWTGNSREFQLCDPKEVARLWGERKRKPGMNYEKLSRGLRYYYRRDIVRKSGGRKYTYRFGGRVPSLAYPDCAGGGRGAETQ
Method in brief: as §1

ELF3 = target: T5, ELF3 (Homo sapiens, UniProt P78545 1-371); settings: protein: recombinant; tags: N-terminal GST; dsDNA, one strand shown
T5 sequence: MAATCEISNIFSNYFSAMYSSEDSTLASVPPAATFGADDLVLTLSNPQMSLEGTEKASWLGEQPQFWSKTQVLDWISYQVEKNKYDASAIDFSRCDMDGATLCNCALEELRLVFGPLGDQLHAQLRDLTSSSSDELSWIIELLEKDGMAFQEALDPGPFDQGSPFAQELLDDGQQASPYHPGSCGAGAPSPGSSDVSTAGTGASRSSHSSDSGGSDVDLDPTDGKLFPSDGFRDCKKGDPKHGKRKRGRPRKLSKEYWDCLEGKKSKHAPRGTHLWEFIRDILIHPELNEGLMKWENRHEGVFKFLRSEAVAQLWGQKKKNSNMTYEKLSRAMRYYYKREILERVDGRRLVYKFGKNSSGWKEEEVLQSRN
Method in brief: as §1

CRX = CRX (Homo sapiens, UniProt O43186 1-299); settings: protein: recombinant; tags: N-terminal GST; dsDNA, one strand shown
Method in brief: as §1

ETV1 = ETV1 (Homo sapiens, UniProt P50549 1-477); settings: protein: recombinant; tags: N-terminal GST; dsDNA, one strand shown
Method in brief: as §1

ERF = target: T6, ERF (Homo sapiens, UniProt P50548 1-548); settings: protein: recombinant; tags: N-terminal GST; dsDNA, one strand shown
T6 sequence: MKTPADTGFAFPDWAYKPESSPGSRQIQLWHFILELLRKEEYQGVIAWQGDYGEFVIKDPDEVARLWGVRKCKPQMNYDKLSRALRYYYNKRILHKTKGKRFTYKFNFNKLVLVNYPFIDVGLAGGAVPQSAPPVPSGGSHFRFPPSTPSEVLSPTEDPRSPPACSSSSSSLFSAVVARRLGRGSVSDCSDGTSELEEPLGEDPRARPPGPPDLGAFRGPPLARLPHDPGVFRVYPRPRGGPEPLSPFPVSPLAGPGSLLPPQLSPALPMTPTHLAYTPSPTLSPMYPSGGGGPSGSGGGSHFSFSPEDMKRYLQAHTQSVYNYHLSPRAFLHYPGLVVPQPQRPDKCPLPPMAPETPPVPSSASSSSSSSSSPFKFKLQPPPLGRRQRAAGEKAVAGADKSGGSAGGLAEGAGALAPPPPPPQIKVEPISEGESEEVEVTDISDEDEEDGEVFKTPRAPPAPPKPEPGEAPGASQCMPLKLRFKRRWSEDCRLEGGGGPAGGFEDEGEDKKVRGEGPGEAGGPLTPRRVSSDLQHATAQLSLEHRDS
Method in brief: as §1

ETV3L = target: T7, ETV3L (Homo sapiens, UniProt Q6ZN32 1-361); settings: protein: recombinant; tags: N-terminal GST; dsDNA, one strand shown
T7 sequence: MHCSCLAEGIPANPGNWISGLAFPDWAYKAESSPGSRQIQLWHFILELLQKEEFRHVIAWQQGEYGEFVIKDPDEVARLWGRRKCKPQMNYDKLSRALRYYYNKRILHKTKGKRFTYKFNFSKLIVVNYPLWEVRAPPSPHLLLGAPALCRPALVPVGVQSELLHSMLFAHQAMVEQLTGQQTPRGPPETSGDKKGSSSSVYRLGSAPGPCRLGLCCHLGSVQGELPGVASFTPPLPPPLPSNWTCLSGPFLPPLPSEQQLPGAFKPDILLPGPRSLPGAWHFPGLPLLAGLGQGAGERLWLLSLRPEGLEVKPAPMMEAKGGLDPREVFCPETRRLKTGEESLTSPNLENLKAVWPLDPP
Method in brief: as §1

ETS2 = target: T8, ETS2 (Homo sapiens, UniProt P15036 1-469); settings: protein: recombinant; tags: N-terminal GST; dsDNA, one strand shown
T8 sequence: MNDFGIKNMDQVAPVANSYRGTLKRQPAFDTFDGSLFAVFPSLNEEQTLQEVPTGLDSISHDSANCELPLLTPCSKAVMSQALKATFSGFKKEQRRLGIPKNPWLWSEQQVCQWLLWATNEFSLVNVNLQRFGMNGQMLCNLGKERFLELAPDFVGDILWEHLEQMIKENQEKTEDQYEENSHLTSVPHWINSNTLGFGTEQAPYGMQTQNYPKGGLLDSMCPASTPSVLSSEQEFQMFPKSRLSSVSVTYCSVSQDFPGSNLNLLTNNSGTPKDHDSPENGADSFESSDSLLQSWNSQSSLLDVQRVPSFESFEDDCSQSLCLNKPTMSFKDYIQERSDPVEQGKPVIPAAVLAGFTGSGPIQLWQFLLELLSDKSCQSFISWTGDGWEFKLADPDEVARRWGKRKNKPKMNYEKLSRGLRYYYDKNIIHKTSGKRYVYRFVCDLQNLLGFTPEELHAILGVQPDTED
Method in brief: as §1

SPDEF = target: T9, SPDEF (Homo sapiens, UniProt O95238 1-335); settings: protein: recombinant; tags: N-terminal GST; dsDNA, one strand shown
T9 sequence: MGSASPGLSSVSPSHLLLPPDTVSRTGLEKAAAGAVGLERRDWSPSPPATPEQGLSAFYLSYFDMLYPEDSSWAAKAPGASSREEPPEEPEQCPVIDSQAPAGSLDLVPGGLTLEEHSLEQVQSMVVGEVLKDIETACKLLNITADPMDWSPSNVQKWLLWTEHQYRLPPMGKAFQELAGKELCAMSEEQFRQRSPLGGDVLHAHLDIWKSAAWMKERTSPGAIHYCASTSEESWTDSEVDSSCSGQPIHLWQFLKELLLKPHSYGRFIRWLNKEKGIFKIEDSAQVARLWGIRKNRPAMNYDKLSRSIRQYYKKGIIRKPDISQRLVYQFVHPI
Method in brief: as §1

ETV7 = target: T10, ETV7 (Homo sapiens, UniProt Q9Y603 1-341); settings: protein: recombinant; tags: N-terminal GST; dsDNA, one strand shown
T10 sequence: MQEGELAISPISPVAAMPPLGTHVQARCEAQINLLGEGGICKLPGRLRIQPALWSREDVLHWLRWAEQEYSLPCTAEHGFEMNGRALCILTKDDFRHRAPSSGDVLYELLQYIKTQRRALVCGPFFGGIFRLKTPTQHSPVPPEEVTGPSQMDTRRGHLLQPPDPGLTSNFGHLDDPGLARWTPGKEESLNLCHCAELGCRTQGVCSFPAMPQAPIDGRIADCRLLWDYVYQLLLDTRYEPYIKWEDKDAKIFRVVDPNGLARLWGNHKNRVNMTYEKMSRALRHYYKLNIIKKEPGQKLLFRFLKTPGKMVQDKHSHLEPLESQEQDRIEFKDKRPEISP
Method in brief: as §1

ELF5 = target: T11, ELF5 (Homo sapiens, UniProt Q9UKW6-2 1-255); settings: protein: recombinant; tags: N-terminal GST; dsDNA, one strand shown
T11 sequence: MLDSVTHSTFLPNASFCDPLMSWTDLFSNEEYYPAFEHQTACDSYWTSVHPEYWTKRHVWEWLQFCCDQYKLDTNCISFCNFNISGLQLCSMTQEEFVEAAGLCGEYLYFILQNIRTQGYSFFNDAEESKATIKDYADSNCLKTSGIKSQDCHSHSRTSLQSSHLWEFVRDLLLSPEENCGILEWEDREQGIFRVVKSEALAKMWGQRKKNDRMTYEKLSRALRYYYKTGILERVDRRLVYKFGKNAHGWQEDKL
Method in brief: as §1

ETV3 = target: T12, ETV3 (Homo sapiens, UniProt P41162-2 1-143); settings: protein: recombinant; tags: N-terminal GST; dsDNA, one strand shown
T12 sequence: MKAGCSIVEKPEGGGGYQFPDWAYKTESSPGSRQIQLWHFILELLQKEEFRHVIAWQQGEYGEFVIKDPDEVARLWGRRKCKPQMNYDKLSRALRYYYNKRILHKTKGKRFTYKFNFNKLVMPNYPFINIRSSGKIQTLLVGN
Method in brief: as §1

ETV6 = ETV6 (Homo sapiens, UniProt P41212 1-452); settings: protein: recombinant; tags: N-terminal GST; dsDNA, one strand shown
Method in brief: as §1

Chain of ELF4 (Q99607 whole entry): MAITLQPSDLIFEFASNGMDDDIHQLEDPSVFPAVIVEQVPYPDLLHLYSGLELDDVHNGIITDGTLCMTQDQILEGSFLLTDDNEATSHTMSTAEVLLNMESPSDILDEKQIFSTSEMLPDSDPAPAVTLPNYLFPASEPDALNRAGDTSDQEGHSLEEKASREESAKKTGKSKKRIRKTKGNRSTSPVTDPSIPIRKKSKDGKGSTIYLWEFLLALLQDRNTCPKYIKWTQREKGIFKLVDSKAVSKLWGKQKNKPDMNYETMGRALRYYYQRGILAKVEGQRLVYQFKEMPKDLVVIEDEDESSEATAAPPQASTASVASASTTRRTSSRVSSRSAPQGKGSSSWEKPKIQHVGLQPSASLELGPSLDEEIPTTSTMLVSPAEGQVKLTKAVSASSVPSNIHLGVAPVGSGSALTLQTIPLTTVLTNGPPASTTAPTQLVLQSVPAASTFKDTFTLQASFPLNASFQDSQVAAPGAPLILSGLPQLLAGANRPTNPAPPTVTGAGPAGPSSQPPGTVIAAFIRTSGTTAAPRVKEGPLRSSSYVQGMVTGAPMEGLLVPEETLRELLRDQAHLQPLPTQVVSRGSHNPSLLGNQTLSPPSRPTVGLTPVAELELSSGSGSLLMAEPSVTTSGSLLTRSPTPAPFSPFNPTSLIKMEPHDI
Chain of CRX (O43186 whole entry): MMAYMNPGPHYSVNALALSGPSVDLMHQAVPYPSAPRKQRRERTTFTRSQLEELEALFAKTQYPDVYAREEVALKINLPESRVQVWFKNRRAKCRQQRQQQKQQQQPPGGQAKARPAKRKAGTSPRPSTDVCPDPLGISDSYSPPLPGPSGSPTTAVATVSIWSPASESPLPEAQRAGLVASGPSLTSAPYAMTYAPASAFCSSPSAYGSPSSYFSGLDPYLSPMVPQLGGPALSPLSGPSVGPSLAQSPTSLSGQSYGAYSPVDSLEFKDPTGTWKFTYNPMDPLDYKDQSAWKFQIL
Chain of ETV5 (P41161 whole entry): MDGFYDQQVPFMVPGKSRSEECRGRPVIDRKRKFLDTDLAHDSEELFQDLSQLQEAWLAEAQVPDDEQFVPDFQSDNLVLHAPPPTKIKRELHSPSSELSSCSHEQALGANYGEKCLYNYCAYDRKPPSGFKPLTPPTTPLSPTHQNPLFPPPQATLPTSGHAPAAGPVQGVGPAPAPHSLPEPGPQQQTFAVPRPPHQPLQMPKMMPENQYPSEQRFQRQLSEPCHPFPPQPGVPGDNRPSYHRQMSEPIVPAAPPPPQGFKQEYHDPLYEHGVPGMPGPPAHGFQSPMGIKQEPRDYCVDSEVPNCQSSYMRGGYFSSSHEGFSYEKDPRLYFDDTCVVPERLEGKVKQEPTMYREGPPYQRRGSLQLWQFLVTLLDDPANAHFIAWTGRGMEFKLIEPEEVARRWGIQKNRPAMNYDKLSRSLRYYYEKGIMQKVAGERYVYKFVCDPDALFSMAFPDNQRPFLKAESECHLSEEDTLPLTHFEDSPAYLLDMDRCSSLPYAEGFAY
Chain of ETV1 (P50549 whole entry): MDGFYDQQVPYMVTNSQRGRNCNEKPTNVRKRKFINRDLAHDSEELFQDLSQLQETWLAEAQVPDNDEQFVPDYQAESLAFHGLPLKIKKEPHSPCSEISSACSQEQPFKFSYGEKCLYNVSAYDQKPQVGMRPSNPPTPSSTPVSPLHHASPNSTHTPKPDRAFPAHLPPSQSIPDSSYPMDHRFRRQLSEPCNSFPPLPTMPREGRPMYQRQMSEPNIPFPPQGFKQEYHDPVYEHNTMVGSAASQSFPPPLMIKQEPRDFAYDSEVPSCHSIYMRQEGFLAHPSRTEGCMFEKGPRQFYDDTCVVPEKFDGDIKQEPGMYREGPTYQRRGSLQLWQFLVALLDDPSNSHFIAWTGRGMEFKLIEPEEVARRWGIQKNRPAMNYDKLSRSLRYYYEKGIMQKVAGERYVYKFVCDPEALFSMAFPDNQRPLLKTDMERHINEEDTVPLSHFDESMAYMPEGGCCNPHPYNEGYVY
Chain of ETV6 (P41212 whole entry): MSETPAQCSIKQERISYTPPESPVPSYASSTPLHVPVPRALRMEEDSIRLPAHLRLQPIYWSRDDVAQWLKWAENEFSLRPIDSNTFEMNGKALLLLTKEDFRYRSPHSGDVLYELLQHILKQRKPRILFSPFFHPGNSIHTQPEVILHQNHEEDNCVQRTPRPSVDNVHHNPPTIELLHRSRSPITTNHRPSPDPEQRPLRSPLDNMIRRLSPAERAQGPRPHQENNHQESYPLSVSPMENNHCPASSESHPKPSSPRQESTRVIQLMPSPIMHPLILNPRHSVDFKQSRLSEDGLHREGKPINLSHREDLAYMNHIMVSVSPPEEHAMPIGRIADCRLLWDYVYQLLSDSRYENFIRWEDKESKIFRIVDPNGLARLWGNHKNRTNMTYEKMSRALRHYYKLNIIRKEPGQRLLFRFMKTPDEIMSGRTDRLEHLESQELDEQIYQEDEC
Chain of HSF1 (Q00613 whole entry): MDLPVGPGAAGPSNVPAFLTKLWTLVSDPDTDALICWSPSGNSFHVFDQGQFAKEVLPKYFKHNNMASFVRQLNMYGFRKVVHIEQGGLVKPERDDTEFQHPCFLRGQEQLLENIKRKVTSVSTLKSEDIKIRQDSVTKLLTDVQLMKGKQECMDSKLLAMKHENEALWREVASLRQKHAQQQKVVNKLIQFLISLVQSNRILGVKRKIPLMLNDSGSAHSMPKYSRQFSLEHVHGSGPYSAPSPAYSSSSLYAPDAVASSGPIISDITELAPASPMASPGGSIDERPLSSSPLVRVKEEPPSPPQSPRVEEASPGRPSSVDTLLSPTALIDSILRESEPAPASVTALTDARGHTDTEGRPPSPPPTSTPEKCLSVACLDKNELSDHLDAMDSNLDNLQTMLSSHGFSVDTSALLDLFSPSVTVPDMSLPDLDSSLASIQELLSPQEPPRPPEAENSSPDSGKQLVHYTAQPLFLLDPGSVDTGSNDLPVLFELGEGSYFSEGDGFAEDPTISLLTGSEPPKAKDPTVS

In the case of AAGAAT, the binding signal (FEV) is reported as 1.09 fold enrichment (6-mer frequency, TF over GST control), the binding signal (ETV5) is reported as 1.11 fold enrichment (6-mer frequency, TF over GST control) and the binding signal (HSF1) is reported as 1.83 fold enrichment (6-mer frequency, TF over GST control). For the same sequence, the binding signal (SPIC) was 1.08 fold enrichment (6-mer frequency, TF over GST control), the binding signal (ELF4) was 1.24 fold enrichment (6-mer frequency, TF over GST control) and the binding signal (ELK4) was 1.09 fold enrichment (6-mer frequency, TF over GST control). The binding signal (ETV2) was 1.12 fold enrichment (6-mer frequency, TF over GST control), the binding signal (ELF3) was 1.17 fold enrichment (6-mer frequency, TF over GST control) and the binding signal (CRX) was 1.43 fold enrichment (6-mer frequency, TF over GST control). The binding signal (ETV1) was 1.15 fold enrichment (6-mer frequency, TF over GST control), the binding signal (ERF) was 1.2 fold enrichment (6-mer frequency, TF over GST control) and the binding signal (ETV3L) was 1.15 fold enrichment (6-mer frequency, TF over GST control). The binding signal (ETS2) was 1.11 fold enrichment (6-mer frequency, TF over GST control), the binding signal (SPDEF) was 1.07 fold enrichment (6-mer frequency, TF over GST control) and the binding signal (ETV7) was 1.1 fold enrichment (6-mer frequency, TF over GST control). For the same sequence, the binding signal (ELF5) was 1.15 fold enrichment (6-mer frequency, TF over GST control), the binding signal (ETV3) was 1.14 fold enrichment (6-mer frequency, TF over GST control) and the binding signal (ETV6) was 1.08 fold enrichment (6-mer frequency, TF over GST control).
